Data as given in ChEMBL document CHEMBL3988442, “University of Dundee, Small-Polar-MMV Screening Library” (2021).
In all, about 48,000 compounds went through this assay and about 13,000 (27%) showed an effect of 50% or more. Some of the results follow.

System: Wolbachia pipientis
Test: Anti-Wolbachia Cell-Based Screen
Format: functional
Parameters: scale not given: in the data most compounds retested in dose-response had high values
Conditions: 5 µM

Row | SMILES | Percent Effect [%]
1 | O=C(NCc1ccccc1)NCC(O)c1cccc(F)c1 (stereo not drawn) | 95.34
2 | Cc1nnc(NC(=O)N2CCC(N3CCCCC3)CC2)s1 | 6.357
3 | COc1ccc(-c2cn3c(n2)CO[C@@H](CNCc2ccccn2)C3)cc1 | -5.771
4 | CCNC(=O)CN(CC)S(=O)(=O)c1c(Br)cc2[nH]c(=O)oc2c1Cl | -2.285
5 | COCC(=O)N[C@H]1C[C@@H](Cc2cc(CN3CCCCC3)on2)C1(C)C | 11.93
6 | COc1cccc(Cc2nnc(SC3CCOC3=O)o2)c1 (stereo not drawn) | -7.418
7 | CCOCc1cnc2n1CCN(C(=O)Cc1ccco1)C2C (stereo not drawn) | -11.07
8 | Cc1ccc(N(CC(=O)NCc2nnc3n2CCC3)S(C)(=O)=O)cc1 | -5.606
9 | COc1cc(-c2cccc3c2OC(CN)C3)ccc1O (stereo not drawn) | 12.42
10 | O=C(COCC1CC1)N1CCSCC1 | -4.058
11 | Cc1ccc(C(=O)N2C[C@H](NS(C)(=O)=O)[C@@H](C(C)C)C2)cc1F | 7.707
12 | CC1(C)CC(CN2CCC3(CCC(=O)N(CCO)C3)CC2)CCO1 (stereo not drawn) | -24.07
13 | Cc1ccc(C(C)(O)CNC(=O)c2scnc2C)o1 (stereo not drawn) | -6.969
14 | c1c(-c2nc(CN3CCOCC3)no2)nnn1CC1CCCCC1 | -29.06
15 | CNC(=O)C1Cn2ccnc2C2(CCN(CCF)CC2)O1 (stereo not drawn) | 3.54
16 | O=C(O)C(F)(F)F.O=C(O)C(F)(F)F.c1cnc(N2CCCC3(CN(CC4CCOCC4)CCO3)C2)cn1 (stereo not drawn) | -4.594
17 | CNC(=O)[C@@]12CCC3(CCN(S(C)(=O)=O)CC3)[C@@H]1CN(C(C)=O)C2 | 110.1
18 | CCc1nccc(CN2CCCC(CNC(=O)c3ccccn3)C2)n1 (stereo not drawn) | -4.435
19 | CCNC(=O)C1CCCN1S(=O)(=O)c1sc(=O)[nH]c1C (stereo not drawn) | -8.251
20 | Cn1nccc1CNC(=O)Cn1nc(C(F)(F)F)cc1C1CC1 | 104.1
21 | N#Cc1ccc(CN2CCN(C(=O)C3CCC3)[C@@H]3CS(=O)(=O)C[C@@H]32)cc1 | -4.315
22 | CN1CCN(Cc2cnc3n2CCN(C(=O)c2ccccn2)C3)CC1 | -0.6061
23 | CCNc1cc2c(nn1)CCN(C(=O)c1ccc(CNC(C)=O)o1)C2 | -5.342
24 | CCN(CC)S(=O)(=O)N1C[C@@H](O)[C@H](Oc2cccc(F)c2)C1 | 71.42
25 | Cc1ccc2nc(C)cc(C(=O)NC(C)c3nnn[nH]3)c2c1 (stereo not drawn) | -5.758

Row | SMILES | Percent Effect [%]
26 | COCCN1C(=O)[C@H]2CC[C@@H]1CN(c1ncccn1)C2 | -42.86
27 | CCC(C)N(Cc1ccsc1)C(=O)c1ccc(CO)cc1 (stereo not drawn) | 113.9
28 | CC(C)CN1CCNC(=O)C12CCN(S(=O)(=O)c1ccc(F)cc1)CC2 | -14.33
29 | Cc1nc(CN2C[C@H]3C[C@H](C(=O)NCC4CC4)N(C)[C@H]3C2)cs1.O=C(O)C(F)(F)F.O=C(O)C(F)(F)F.O=C(O)C(F)(F)F | 116.2
30 | CCN(C)C(=O)c1ccc(N(C)Cc2cc(-c3cccnc3)no2)nc1 | 3.484
31 | FC(F)(F)c1cc(NCCCn2cccn2)nc(-c2cccnc2)n1 | 19.81
32 | Cc1nsc(N2CCCN(C(=O)c3ccc4[nH]ccc4c3)CC2)n1 | -10.99
33 | CCNC(=O)N1CCC(NC(=O)NCCc2cccc(C)c2)C1 (stereo not drawn) | -4.75
34 | CN(C)c1ncc(-c2cc(C(=O)O)n(CC3CC3)c2)cn1 | 1.495
35 | CCOC(=O)CNC(=O)C1CN(C(=O)c2cnccn2)C1 | 12.27
36 | COc1cc(C)ccc1OCc1nc(C(=O)N2CCCO2)co1 | -7.138
37 | CSCC[C@@H](CO)n1ccnc1-c1ccncc1 | -26.42
38 | Cc1ccsc1[C@@H]1CCN(C(=O)c2cc3ccccc3[nH]2)C[C@H]1O | -6.106
39 | CCN(C)Cc1n[nH]c(=O)n1-c1cc(F)ccc1C | 106.9
40 | CC(C(=O)NCc1ccc2c(c1)OCCO2)n1cncn1 (stereo not drawn) | 116.3
41 | CC(C)N(Cc1ccccc1)Cc1csc(-c2ncccn2)n1 | -35.25
42 | CCc1cc(C(=O)N2CCCC2c2nc(C)c(F)c(O)n2)on1 (stereo not drawn) | -4.896
43 | O=C(N1CCCO1)[C@@]12CCO[C@@H]1CCN(C1CCCCC1)C2.O=C(O)C(F)(F)F | 6.239
44 | COCCOc1ccc(S(=O)(=O)Nc2cccnc2O)cc1C | -11.72
45 | O=C(O)C(F)(F)F.O=C(O)C(F)(F)F.OCCN1CC2(CCN(CC3CC3)CC2)c2ccccc21 | -29.18
46 | CCc1nnsc1C(=O)N(C)Cc1ccc(C)o1 | 0.8104
47 | CN1C(=O)C(C)(C)COc2cc(NS(=O)(=O)c3ccccc3F)ccc21 | 192.1
48 | CC(C)N(C)Cc1cn2c(n1)CN(C(=O)Cc1ccccc1)CC2.O=C(O)C(F)(F)F | 114
49 | CCc1ncnc(N(C)CC2CCCCO2)c1F (stereo not drawn) | 6.222
50 | Cc1nc2cc(-c3nccn3C)nn2c(N2CCCC(CO)C2)c1C (stereo not drawn) | 68.35

Row | SMILES | Percent Effect [%]
51 | COCCC(=O)N1CCC(c2ncncc2-c2ccnc(N)c2)C1 (stereo not drawn) | 107.7
52 | CCNC(=O)[C@@H]1CCCN1[C@@H](C(=O)NC)C1CC1.Cl | 7.785
53 | CC(C)N1CCC(Cc2cncc(-c3cc(F)ccc3C(=O)O)n2)C1 (stereo not drawn) | 135
54 | O=C(Cc1cccs1)N1C[C@@H]2CN(Cc3ccoc3)CCO[C@@H]2C1.O=C(O)C(F)(F)F | -6.419
55 | c1ccc(-c2cccc(-c3ccn(CCN4CCCCC4)n3)c2)nc1 | 2.819
56 | O=C(O)C1CN(Cc2cccc(-c3ccccn3)c2)CCO1 (stereo not drawn) | 102.3
57 | CCn1cnnc1C1CCN(C(=O)c2ccccc2F)CC1 | 104.8
58 | CCc1nc2n(n1)CCCC2Nc1nc(C(C)C)ns1 (stereo not drawn) | -21.17
59 | CC(=O)Nc1cccc2c1ccn2CC(=O)Nc1n[nH]c(CC(C)C)n1 | 102.1
60 | COC(C)c1cccc(NCc2cccc(O)c2)c1 (stereo not drawn) | 1.439
61 | Cc1nc(NCC2CCOCC2)cc(C2CCN2S(C)(=O)=O)n1 (stereo not drawn) | 108.2
62 | Cc1cccc(C(C(=O)NCC2(Cn3nc(C)cc3C)CC2)N(C)C)c1 (stereo not drawn) | -2.816
63 | CCc1nc(C)c([C@H]2CN(C)C[C@@H]2C(=O)Nc2ccccc2F)[nH]1 | -8.421
64 | CC(C)C(=O)N1CCN(c2cc(N(C)C)cnn2)CC1 | 9.778
65 | Cc1ccc(OCCN2CCC(c3nc(C)n4c(C)csc34)CC2)cc1 | 140.7
66 | CC1(C)CNC(=O)CN(C(=O)CCc2ccccc2)C1 | 92.84
67 | COCCNC(=O)Nc1cc2c(cc1SC)OCCO2 | 8.638
68 | COCCNC(=O)C[C@@H]1COC[C@H]2CN(C(=O)COC)C[C@@H]12 | 99.69
69 | CC1=N[C@@]2(CC[C@@H]3CN(CC4CC4)C[C@@H]32)C(=O)N1CC(C)C.O=C(O)C(F)(F)F | -11.12
70 | Cc1ccc2nc(C3CCN(CC(C)C)CC3)nc(O)c2c1 | 129.6
71 | COC(=O)c1cc(NCC(=O)NC(N)=O)cc(C(F)(F)F)c1 | 4.503
72 | Cc1cccc(N2CCOCC3(C2)CN(c2cnn(C)c2)C(=O)CO3)n1.O=C(O)C(F)(F)F (stereo not drawn) | 85
73 | COc1cc(N2CC3(CCN(c4ncccn4)C3)C2)ncn1 | -18.99
74 | CN(C)S(=O)(=O)N1CCC[C@]2(C[C@@H](Oc3ccccn3)CO2)C1.O=C(O)C(F)(F)F | -2.011
75 | CNc1nc(CNC(=O)Nc2cccc(COCCOC(C)C)c2)cs1 | -6.236

Row | SMILES | Percent Effect [%]
76 | COC(=O)c1cc(C(=O)N2CCc3ccc(F)cc3C2C)ccn1 (stereo not drawn) | -4.117
77 | Cc1ccc(CNC(=O)N2CCN(S(C)(=O)=O)CC2)n1C | -9
78 | NC(=O)CN1CCCC1c1ccccc1Br (stereo not drawn) | -4.067
79 | CCc1ccc(C2c3nc[nH]c3CCN2Cc2nccn2CC)nc1 (stereo not drawn) | 105
80 | Cc1cccc(OC2CCN(C(=O)NCc3cc[nH]n3)CC2)c1C | -1.831
81 | CCCn1cc(-c2cc(C(=O)N(C)C)c3cccc(C)c3n2)cn1 | 108.4
82 | O=C(Nc1ccc(N2CCCCC2)cn1)C1CCCN1C(=O)C1CC1 (stereo not drawn) | 5.13
83 | Cn1cc(NC(=O)CCCc2cccs2)c(=O)n(C)c1=O | -5.332
84 | COc1cc(OC)cc(C2CCN(CC(=O)NCC(F)(F)F)C2)c1 (stereo not drawn) | -9.174
85 | O=C(Cc1ccc2c(c1)OCCCO2)Nc1nnn[nH]1 | 102.7
86 | CCOCC(=O)N1CC[C@H]2OCC[C@@H](c3nnc(C)o3)[C@H]2C1 | 13.01
87 | CC(NCc1nnc2n1CCCC2)c1nc(Cc2ccccc2)no1 (stereo not drawn) | 8.593
88 | CCc1cc(N(C)Cc2ncc[nH]2)nc(N2CCOCC2)n1 | -9.08
89 | Cc1cc(C)n(CC2CN(CCc3ccncc3)CCO2)n1 (stereo not drawn) | -8.109
90 | Cc1cnn(CCC(=O)N2CCCC(c3cc(C(N)=O)[nH]n3)C2)c1 (stereo not drawn) | 5.057
91 | O=C(CC1CCN(c2ncnc3ccccc23)CC1)N1CCCC1 | -18.62
92 | O=C(O)C(c1ccc2[nH]ccc2c1)N1CCOCC1 (stereo not drawn) | 14
93 | COC1COC2(CCN(C(=O)c3ncccn3)CC2)C1 (stereo not drawn) | -17.92
94 | O=C(NCCc1cc(=O)[nH]cn1)c1[nH]nc2c1CCCC2 | -3.827
95 | CC1=N[C@@]2(CC[C@@H]3CN(C(=O)NC(C)C)C[C@@H]32)C(=O)N1CC(C)C | 1.346
96 | Cn1cnnc1C1CCCN(C(=O)c2cc(C3CC3)on2)C1 (stereo not drawn) | 107.9
97 | CC1CCN(C(=O)C2(Cc3cc(C4CCOC4)no3)CCNCC2)CC1.Cl (stereo not drawn) | 189.1
98 | COCc1nc2cc(NCc3scnc3C)ccc2o1 | 5.426
